Laboratory results: ChEMBL document CHEMBL3988442, “University of Dundee, Small-Polar-MMV Screening Library” (2021)

Target: T1, Aspartate--tRNA(Asp/Asn) ligase (Mycobacterium tuberculosis (strain ATCC 25618 / H37Rv)) (UniProt P9WFW3)
T1 sequence (whole entry): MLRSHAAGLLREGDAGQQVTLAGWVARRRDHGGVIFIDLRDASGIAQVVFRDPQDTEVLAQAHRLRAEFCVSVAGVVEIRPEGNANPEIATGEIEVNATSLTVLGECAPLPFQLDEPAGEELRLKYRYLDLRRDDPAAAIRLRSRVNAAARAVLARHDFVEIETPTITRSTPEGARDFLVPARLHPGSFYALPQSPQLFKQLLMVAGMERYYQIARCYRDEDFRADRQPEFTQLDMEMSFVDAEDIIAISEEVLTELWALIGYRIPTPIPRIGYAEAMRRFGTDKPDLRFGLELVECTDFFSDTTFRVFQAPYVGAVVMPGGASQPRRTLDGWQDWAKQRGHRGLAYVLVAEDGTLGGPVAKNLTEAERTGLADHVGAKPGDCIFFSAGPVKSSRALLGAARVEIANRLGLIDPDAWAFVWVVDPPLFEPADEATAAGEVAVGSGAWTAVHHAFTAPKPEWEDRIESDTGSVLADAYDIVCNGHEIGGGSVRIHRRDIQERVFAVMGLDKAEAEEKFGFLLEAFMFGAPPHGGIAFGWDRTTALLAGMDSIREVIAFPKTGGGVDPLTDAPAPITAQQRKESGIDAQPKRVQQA
Assay: Assay for Asp RNA synthetase-1 from Mycobacterium tuberculosis
Format: functional
Set-up: scale not given: in the data most compounds retested in dose-response had high values
Conditions: 30 µM

**Q.** For `CC(C)n1ccnc1C1CCCN(c2ccnc3ccccc23)C1` (stereo not given), which Percent Effect is on record?
**A.** -3.69%

**Q.** `CS(=O)(=O)NCCC(=O)NC1CCc2nccn2C1` (stereo not given) was tested. Which Percent Effect did it give?
**A.** 3.25%

**Q.** With `CC(C)c1ncc(CN2C[C@@H](CN3CCC(CO)CC3)[C@@H](CO)C2)cn1` as the compound, how does the Percent Effect read?
**A.** -1.92%

**Q.** For `CCN(CC)CC(=O)NCCc1csc(N2CCCC2)n1`, which Percent Effect is on record?
**A.** 1.28%

**Q.** How did the Percent Effect turn out when `CCNC(=O)c1ccc(N2CCCC(c3nccn3C(C)C)C2)nc1` (stereo not given) was run?
**A.** -3.8%

**Q.** How did the Percent Effect turn out when `CCCS(=O)(=O)N1CCC(NC(=O)c2cc(C)c(CC)s2)CC1` was run?
**A.** -2.13%

**Q.** How did the Percent Effect turn out when `CSCC(=O)N1CCCC1c1noc(C2CC2)n1` (stereo not given) was run?
**A.** 0.839%

**Q.** Which Percent Effect does the source give for `Cc1cnn(C2CN(CC(O)c3ccc4c(c3)OCCO4)C2)c1` (stereo not given) here?
**A.** -4.61%

**Q.** Which Percent Effect does the source give for `COc1ccc([C@@H]2CN(C(=O)CCC(F)(F)F)C[C@H]2NC(C)=O)cc1` here?
**A.** -2.84%

**Q.** With `CN1C(=O)CC(C(=O)O)C12CCN(Cc1ccc(Cl)cc1F)CC2` (stereo not given) as the compound, how does the Percent Effect read?
**A.** -1.62%

**Q.** Which Percent Effect does the source give for `CN1C(=O)C(c2ccccc2)CC12CCN(CCOCCO)CC2` (stereo not given) here?
**A.** -1.23%

**Q.** `N#CC(Sc1nnnn1C1CCOCC1)C1CCCCC1` (stereo not given) was tested. Which Percent Effect did it give?
**A.** -2.4%

**Q.** How did the Percent Effect turn out when `CC(=O)N1CCCN(c2nccc(-c3cn(C)nc3C)n2)CC1` was run?
**A.** -4.22%

**Q.** `CCC(=O)N1CC[C@@H](c2ccc3ccccc3c2)[C@H](O)C1` was tested. Which Percent Effect did it give?
**A.** 2.26%

**Q.** Which Percent Effect does the source give for `Cc1cc(C(=O)NC2CCCN(c3ccccc3)C2=O)on1` (stereo not given) here?
**A.** 0.287%

**Q.** With `Cc1ccc(C(=O)N2CCN(S(C)(=O)=O)CC2)cc1N1CCNC1=O` as the compound, how does the Percent Effect read?
**A.** -4.61%

**Q.** Which Percent Effect does the source give for `CNC(=O)NC(=O)CN1CCC(c2c[nH]c3ccc(OC)cc23)CC1` here?
**A.** -2.54%

**Q.** `NC(=O)CN1CC2(CCC1=O)CCN(Cc1cc(F)ccc1Cl)CC2` was tested. Which Percent Effect did it give?
**A.** 0.126%

**Q.** For `CCCNC(=O)CCNC(=O)Cc1nc(-c2ccco2)oc1C`, which Percent Effect is on record?
**A.** 2.08%

**Q.** How did the Percent Effect turn out when `CCS(=O)(=O)c1ccc(N2CCC(NC(=O)CCC(C)C)CC2)cc1` was run?
**A.** -2.31%

**Q.** `O=C(O)C(c1ccc2c(c1)OCCO2)N1CCCCCC1` (stereo not given) was tested. Which Percent Effect did it give?
**A.** -3.23%

**Q.** With `N#Cc1cn(CC(=O)NC2CC2)c2ccc(Br)cc2c1=O` as the compound, how does the Percent Effect read?
**A.** 0.517%

**Q.** How did the Percent Effect turn out when `O=C1O[C@@H]2CN(Cc3cccc(F)c3)C[C@@H]2N1CCCN1CCOCC1` was run?
**A.** 0.287%

**Q.** How did the Percent Effect turn out when `CCn1nc(CC(C)C)cc1C(=O)N1CC[C@@H](O)C1` was run?
**A.** -5.25%

**Q.** `CN(C)C(=O)CNC(=O)c1cc(Br)c2c(c1)OCCO2` was tested. Which Percent Effect did it give?
**A.** 3%
